Screens from PubChem.
Sampled rows, rich in hits. Any-hit rate of the full collection: about 2.7%.
ERa coact pot = enhances coactivator binding to human estrogen receptor alpha; TR-FRET ERalpha-LBD/SRC-Cy5 coactivator binding, 2 h; 100 = basal binding, no effect; coactivator binding (% of control), % at 25.6 µM; P03372; actives 1.3% (n = 86,000); in the data active = activity above about 200%;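 also: binding measured in presence of low estradiol as agonist stimulus; 0% = peptide alone without receptor and 100% = receptor with peptide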
ERa SRC1 inh = ER-alpha (human) coactivator binding inhibition. actives 1.7% (n = 86,000). AID 629. inhibition, % at 25.6 µM. P03372. TR-FRET ER-alpha LBD / SRC-1 peptide, estradiol-bound; in the data active = inhibition above about 50%;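 also: 0% = receptor plus peptide control and 100% = peptide only without receptor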
MRP-1 activ = activators of MRP-1; H69AR cells + doxorubicin, viability rescue, CellTiter-Glo; viability increase, % at 10 µM; actives 0.61% (n = 140,000);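 active = viability gain under doxorubicin at or above a set limit, the compound median plus 3 SD, cut at about 4.7% in these data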;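 also: MRP-1 overexpressing cells given doxorubicin 25 µM after compound pretreatment; 18-22 h compound pretreatment then 72 h with doxorubicin before readout; 0% = doxorubicin-only wells and 100% = vehicle-treated cells without doxorubicin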
MRP resist rev = compounds reversing MRP-mediated drug resistance | H69AR cells + 2 uM doxorubicin, CellTiter-Glo, 72 h | differential viability (reversal), % at 10 µM | actives 0.04% (n = 85,000) | AID 602;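 active = viability drop by adding the cancer drug above about 55%, with treated viability meeting a 40% cutoff, limit read from the data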;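 also: viability without doxorubicin minus viability with 2 µM doxorubicin for each compound; larger differential means the compound sensitizes cells more to doxorubicin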
ERb SRC1 inh = blocks coactivator binding to human estrogen receptor beta | Q92731 | TR-FRET ER-beta LBD / SRC1-Cy5 peptide binding; receptor agonist-loaded with 1 µM estradiol | inhibition, % at 25.6 µM | actives 1.3% (n = 86,000) | AID 633;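 active = compounds whose percent inhibition of the receptor-coactivator binding signal exceeds about 50% in the single-dose screen, limit read from the data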;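 also: 0% = receptor plus peptide wells without compound and 100% = peptide-only wells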
Target sequence (Q92731 whole entry, looked up, the tested form may be a part): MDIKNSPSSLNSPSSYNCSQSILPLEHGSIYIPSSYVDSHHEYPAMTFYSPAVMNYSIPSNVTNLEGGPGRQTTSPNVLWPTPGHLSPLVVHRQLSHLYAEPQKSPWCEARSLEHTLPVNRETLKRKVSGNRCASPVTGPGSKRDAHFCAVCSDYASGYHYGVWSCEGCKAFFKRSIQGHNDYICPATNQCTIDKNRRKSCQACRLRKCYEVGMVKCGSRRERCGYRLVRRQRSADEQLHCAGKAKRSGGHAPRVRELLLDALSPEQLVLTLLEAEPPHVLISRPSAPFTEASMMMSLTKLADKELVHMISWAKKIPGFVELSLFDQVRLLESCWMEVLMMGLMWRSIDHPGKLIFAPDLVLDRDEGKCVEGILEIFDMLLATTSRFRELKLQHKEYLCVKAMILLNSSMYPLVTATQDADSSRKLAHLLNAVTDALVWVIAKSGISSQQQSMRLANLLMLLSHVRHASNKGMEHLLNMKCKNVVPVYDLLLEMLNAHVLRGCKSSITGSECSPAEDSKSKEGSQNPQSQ
* hit, by the source's call; [ ] = remark or other dose.

`CCOC(=O)c1c(N)n(Cc2ccco2)c2nc3ccccc3nc12` gave ERa coact pot 87.6, ERa SRC1 inh 14.5, MRP-1 activ -5.1, MRP resist rev -28.3 and ERb SRC1 inh 36.0.
CN(C)c1ccc(NC(=O)CN2C(=O)CN=C(c3ccccc3)c3cc(Cl)ccc32)cc1 was read as ERa coact pot 52.1, ERa SRC1 inh 32.8, MRP-1 activ 6.8*, MRP resist rev 3.2 and ERb SRC1 inh 37.0.
`CCCc1nc2ccc(Br)cc2c(=O)n1-c1ccc([N+](=O)[O-])c(C(F)(F)F)c1` gave MRP-1 activ -3.5.
Screening Cc1ccc(NC(=O)CN2C(=O)CN=C(c3ccccc3)c3cc(Cl)ccc32)cc1 returned ERa coact pot 96.5, ERa SRC1 inh -2.0, MRP-1 activ 0.4, MRP resist rev 2.0 and ERb SRC1 inh 3.3.
Cc1ccccc1OCCN=Cc1c(O)n(C)c(=O)n(C)c1=O was read as ERa coact pot 110.1, ERa SRC1 inh 6.3, MRP-1 activ -1.2, MRP resist rev 22.8 and ERb SRC1 inh -2.0.
`CCN(CC)S(=O)(=O)c1ccc(NN=C(C#N)C#N)cc1` gave MRP-1 activ 5.6*.
Screening Cc1oc(C(=O)Nc2ccc(O)cc2)cc1COc1ccccc1 returned ERa coact pot 97.8, ERa SRC1 inh 7.3, MRP-1 activ -4.7, MRP resist rev -20.6 and ERb SRC1 inh 51.7*[fluorescence artefact?].
For Nc1c(C(=O)NCc2ccco2)c2nc3ccccc3nc2n1Cc1ccccc1 the results were MRP-1 activ -4.3.
`COC(=O)c1cc(COc2cc(C)cc3oc(=O)c4c(c23)CCC4)c(C)o1` gave ERa coact pot 113.6, ERa SRC1 inh 10.3, MRP resist rev 16.3 and ERb SRC1 inh 4.6.
Screening COC(=O)C(O)(c1ccc(N(C)C(=O)OC(C)C)cc1)C(F)(F)F (stereo not given) returned ERa coact pot 101.4, ERa SRC1 inh 4.4, MRP-1 activ 0.6, MRP resist rev 10.4 and ERb SRC1 inh 68.0*.
`COCC(C)OC(=O)c1c(N)n(Cc2ccco2)c2nc3ccccc3nc12` (stereo not given) gave ERa coact pot 84.1, ERa SRC1 inh 7.3, MRP-1 activ -4.3, MRP resist rev 0.2 and ERb SRC1 inh 57.6*[fluorescence artefact?].
For O=C(c1ccc(CS(=O)(=O)c2ccccc2)o1)N1CCC2(CC1)OCCO2 the results were ERa coact pot 33.1, ERa SRC1 inh 46.3, MRP-1 activ -2.3, MRP resist rev 16.1 and ERb SRC1 inh 73.8*[fluorescence artefact?].
Screening COc1ccccc1CN1CCN(C(=O)COc2ccccc2)CC1 returned ERa coact pot 112.3, ERa SRC1 inh -13.9, MRP-1 activ -2.4, MRP resist rev 9.2 and ERb SRC1 inh -2.0.
O=C1CN=C(c2cccs2)c2c(sc3c2CCCC3)N1 was read as ERa coact pot 97.4, ERa SRC1 inh 2.8, MRP-1 activ -3.7, MRP resist rev -34.2 and ERb SRC1 inh 63.8*[fluorescence artefact?].
`O=C(COc1ccc(Cl)cc1)N1CCN(Cc2ccccc2)CC1` gave ERa coact pot 104.2, ERa SRC1 inh -1.1, MRP-1 activ 6.5*, MRP resist rev 5.8 and ERb SRC1 inh -2.3.
CC1=CC(=C2C(=O)NC(=S)NC2=O)C=C(C(F)(F)F)N1C was read as ERa coact pot 61.9, ERa SRC1 inh 52.2*[fluorescence artefact?], MRP-1 activ -0.4, MRP resist rev 10.9 and ERb SRC1 inh 63.4*[fluorescence artefact?].
Screening CCOc1ccccc1N1C(=O)NC(=O)C(CCc2ccncc2)(CCc2ccncc2)C1=O returned ERa coact pot 384.0*, ERa SRC1 inh -8.2, MRP-1 activ -3.2, MRP resist rev 6.6 and ERb SRC1 inh -16.1.
Screening CC12CN3CCN(C1)CC(C)(C3)C2=NO returned ERa coact pot 104.3, ERa SRC1 inh -2.8, MRP-1 activ -1.8, MRP resist rev -2.6 and ERb SRC1 inh -21.4.
For CN1CCc2nc3ccc(F)cc3c(C(N)=O)c2C1 the results were MRP-1 activ -3.6.
Screening CC12CN3CC(C)(CN(C1)C3c1ccncc1)C2=O (stereo not given) returned ERa coact pot 115.7, ERa SRC1 inh -4.5, MRP-1 activ 0.6, MRP resist rev 1.0 and ERb SRC1 inh 93.2*[fluorescence artefact?].
`O=c1[nH]c(=O)n(-c2ccccc2)c(O)c1/C=C1/C(c2ccccc2)=Nc2ccccc21` gave MRP-1 activ -4.0.
Screening Cc1ccc(N2C(=O)NC(=O)/C(=C/c3cnc(-c4ccccc4)nc3)C2=O)cc1C returned MRP-1 activ -1.2.
Screening O=C(c1cccn2c(=O)c3cc(Br)ccc3nc12)N1CCC2(CC1)OCCO2 returned ERa coact pot 101.6, ERa SRC1 inh 3.4, MRP-1 activ 4.8*, MRP resist rev 6.1 and ERb SRC1 inh -6.7.
`O=c1c2ccccc2nc(N2CCCC2)n1-c1ccc(Cl)cc1` gave ERa coact pot 105.0, ERa SRC1 inh 3.1, MRP-1 activ -4.8, MRP resist rev 16.2 and ERb SRC1 inh -4.2.
For O=P(NCc1ccccc1)(Oc1ccccc1)Oc1ccccc1 the results were MRP-1 activ -4.1.
For C=CCOc1ccc(CC2C(=O)N(C)C(=O)N(C)C2=O)cc1 the results were ERa coact pot 96.8, ERa SRC1 inh 57.4*, MRP-1 activ -0.6, MRP resist rev -4.9 and ERb SRC1 inh 37.1.
`CCOC(=O)N(C)c1ccc(C(O)(C(=O)OCC)C(F)(F)F)cc1` (stereo not given) gave ERa coact pot 112.0, ERa SRC1 inh -3.7, MRP-1 activ -1.1, MRP resist rev -0.8 and ERb SRC1 inh -2.9.
Screening COc1ccc(N2C(=O)CC(N3CCC(n4c(=O)[nH]c5ccccc54)CC3)C2=O)cc1 (stereo not given) returned ERa coact pot 116.8, ERa SRC1 inh -3.5, MRP-1 activ 5.5*, MRP resist rev -10.1 and ERb SRC1 inh -9.1.
Screening O=C1CC(N2CC=C(c3ccc(F)cc3)CC2)C(=O)N1c1ccc(F)cc1 (stereo not given) returned ERa coact pot 120.6, ERa SRC1 inh -5.3, MRP-1 activ 0.7, MRP resist rev 6.5 and ERb SRC1 inh -5.7.
`CCN(CC)c1ccc(CC2C(=O)N(C)C(=O)N(C)C2=O)cc1` gave MRP-1 activ -0.1.
For CN(C)c1ccc(NC(=O)CN2C(=O)CN=C(c3ccccc3)c3ccccc32)cc1 the results were ERa coact pot 52.3, ERa SRC1 inh 21.6, MRP-1 activ 3.4, MRP resist rev -1.0 and ERb SRC1 inh 52.9*[fluorescence artefact?].
For CCCCCCOc1ccc(CN2CCN(CC)CC2)cc1 the results were ERa coact pot 98.4, ERa SRC1 inh -3.0, MRP-1 activ -5.3, MRP resist rev -1.9 and ERb SRC1 inh 0.5.
For Cc1ccc(N2C(=O)NC(=O)/C(=C\c3ccsc3)C2=O)cc1C the results were MRP-1 activ 5.5*.
Cc1cc2c(s1)NC(=O)CN=C2c1cccs1 was read as ERa coact pot 94.3, ERa SRC1 inh -33.0, MRP-1 activ -4.4, MRP resist rev -15.6 and ERb SRC1 inh 3.0.
`COc1ccc(Cn2c(N)c(C(=O)NCc3ccco3)c3nc4ccccc4nc32)cc1` gave ERa coact pot 80.7, ERa SRC1 inh 73.5*, MRP-1 activ -1.7, MRP resist rev -5.6 and ERb SRC1 inh 38.6.
